Reference: the supplement of paper PMC4466140

Assays:
Assay in all cases: SPOT peptide array binding signal intensity (averaged, normalized) (arbitrary units (background-subtracted, floor 0; scale differs between SH3 domains)); higher = stronger binding of the SH3 domain to the peptide
[1] = target: AgAbp1
Outline: (§1)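 E. coli BL21(DE3) was used to express GST-fused SH3 domains from four yeast species, which were then purified on glutathione Sepharose. These were incubated at 10 μg/ml in TBS-based blocking buffer overnight at 4°C on cellulose membranes carrying synthetic 15-mer peptides, in which cysteines were replaced by serines. Binding signal is the replicate average of normalized, background-subtracted spot intensity, in arbitrary units that differ between domains.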

[2] = target: AgBbc1
Outline: as §1

[3] = target: AgBem1-D1
Outline: as §1

[4] = target: AgBzz1-D1
Outline: as §1

[5] = target: AgBzz1-D2
Outline: as §1

[6] = target: AgCyk3
Outline: as §1

[7] = target: AgFus1
Outline: as §1

[8] = target: AgHof1
Outline: as §1

[9] = target: AgHse1
Outline: as §1

[10] = target: AgLsb1
Outline: as §1

[11] = target: AgLsb4
Outline: as §1

[12] = target: AgMyo5
Outline: as §1

[13] = target: AgNbp2
Outline: as §1

[14] = target: AgRvs167
Outline: as §1

[15] = target: AgSho1
Outline: as §1

[16] = target: AgSla1-D1-D2
Outline: as §1

[17] = target: AgSla1-D3
Outline: as §1

[18] = target: CaAbp1-D1
Outline: as §1

[19] = target: CaAbp1-D2
Outline: as §1

[20] = target: CaBbc1
Outline: as §1

[21] = target: CaBem1-D1
Outline: as §1

[22] = target: CaBzz1-D1
Outline: as §1

[23] = target: CaBzz1-D2
Outline: as §1

[24] = target: CaCyk3
Outline: as §1

[25] = target: CaFus1
Outline: as §1

[26] = target: CaHof1
Outline: as §1

[27] = target: CaHse1
Outline: as §1

[28] = target: CaLsb1
Outline: as §1

[29] = target: CaLsb4
Outline: as §1

[30] = target: CaMyo5
Outline: as §1

[31] = target: CaNbp2
Outline: as §1

[32] = target: CaRvs167
Outline: as §1

[33] = target: CaRvs167-3
Outline: as §1

[34] = target: CaSho1
Outline: as §1

[35] = target: CaSla1-D1-D2
Outline: as §1

[36] = target: CaSla1-D3
Outline: as §1

[37] = target: ScAbp1
Outline: as §1

[38] = target: ScBbc1
Outline: as §1

[39] = target: ScBem1-D1
Outline: as §1

[40] = target: ScBzz1-D1
Outline: as §1

[41] = target: ScBzz1-D2
Outline: as §1

[42] = target: ScCyk3
Outline: as §1

[43] = target: ScFus1
Outline: as §1

[44] = target: ScHof1
Outline: as §1

[45] = target: ScHse1
Outline: as §1

[46] = target: ScLsb1
Outline: as §1

[47] = target: ScLsb2
Outline: as §1

[48] = target: ScLsb3
Outline: as §1

[49] = target: ScLsb4
Outline: as §1

[50] = target: ScMyo3
Outline: as §1

[51] = target: ScMyo5
Outline: as §1

[52] = target: ScNbp2
Outline: as §1

[53] = target: ScPex13
Outline: as §1

[54] = target: ScRvs167
Outline: as §1

[55] = target: ScSho1
Outline: as §1

[56] = target: ScSla1-D1-D2
Outline: as §1

[57] = target: ScSla1-D3
Outline: as §1

[58] = target: SpAbp1-D1
Outline: as §1

[59] = target: SpBbc1
Outline: as §1

[60] = target: SpBzz1-D1
Outline: as §1

[61] = target: SpBzz1-D2
Outline: as §1

[62] = target: SpCyk3
Outline: as §1

[63] = target: SpHof1
Outline: as §1

[64] = target: SpHof1-2
Outline: as §1

[65] = target: SpHof1-3
Outline: as §1

[66] = target: SpHse1
Outline: as §1

[67] = target: SpLsb1
Outline: as §1

[68] = target: SpLsb4
Outline: as §1

[69] = target: SpMyo1
Outline: as §1

[70] = target: SpNbp2
Outline: as §1

[71] = target: SpPex13
Outline: as §1

[72] = target: SpRvs167
Outline: as §1

[73] = target: SpSla1-D1-D2
Outline: as §1

[74] = target: SpSla1-D3
Outline: as §1

Binder: PPLPRAPPVPPATFE
- SPOT peptide array binding signal intensity [1]: 16
- SPOT peptide array binding signal intensity [2]: 0.5
- SPOT peptide array binding signal intensity [3]: 40.5
- SPOT peptide array binding signal intensity [4]: 18
- SPOT peptide array binding signal intensity [5]: ≤ 0
- SPOT peptide array binding signal intensity [6]: 0.5
- SPOT peptide array binding signal intensity [7]: ≤ 0
- SPOT peptide array binding signal intensity [8]: 43.2
- SPOT peptide array binding signal intensity [9]: 15
- SPOT peptide array binding signal intensity [10]: 17.2
- SPOT peptide array binding signal intensity [11]: ≤ 0
- SPOT peptide array binding signal intensity [12]: 434
- SPOT peptide array binding signal intensity [13]: 107
- SPOT peptide array binding signal intensity [14]: ≤ 0
- SPOT peptide array binding signal intensity [15]: 6
- SPOT peptide array binding signal intensity [16]: 5
- SPOT peptide array binding signal intensity [17]: ≤ 0
- SPOT peptide array binding signal intensity [18]: 21.5
- SPOT peptide array binding signal intensity [19]: 20
- SPOT peptide array binding signal intensity [20]: 79.2
- SPOT peptide array binding signal intensity [21]: 23
- SPOT peptide array binding signal intensity [22]: 243
- SPOT peptide array binding signal intensity [23]: 39.5
- SPOT peptide array binding signal intensity [24]: 1.5
- SPOT peptide array binding signal intensity [25]: 47
- SPOT peptide array binding signal intensity [26]: 1.5
- SPOT peptide array binding signal intensity [27]: ≤ 0
- SPOT peptide array binding signal intensity [28]: ≤ 0
- SPOT peptide array binding signal intensity [29]: ≤ 0
- SPOT peptide array binding signal intensity [30]: 104
- SPOT peptide array binding signal intensity [31]: 1100
- SPOT peptide array binding signal intensity [32]: ≤ 0
- SPOT peptide array binding signal intensity [33]: ≤ 0
- SPOT peptide array binding signal intensity [34]: 14
- SPOT peptide array binding signal intensity [35]: 2
- SPOT peptide array binding signal intensity [36]: 1
- SPOT peptide array binding signal intensity [37]: 4.5
- SPOT peptide array binding signal intensity [38]: ≤ 0
- SPOT peptide array binding signal intensity [39]: ≤ 0
- SPOT peptide array binding signal intensity [40]: 4.5
- SPOT peptide array binding signal intensity [41]: ≤ 0
- SPOT peptide array binding signal intensity [42]: ≤ 0
- SPOT peptide array binding signal intensity [43]: 11
- SPOT peptide array binding signal intensity [44]: 241
- SPOT peptide array binding signal intensity [45]: ≤ 0
- SPOT peptide array binding signal intensity [46]: 1
- SPOT peptide array binding signal intensity [47]: 11
- SPOT peptide array binding signal intensity [48]: 84
- SPOT peptide array binding signal intensity [49]: ≤ 0
- SPOT peptide array binding signal intensity [50]: 1100
- SPOT peptide array binding signal intensity [51]: 463
- SPOT peptide array binding signal intensity [52]: 200
- SPOT peptide array binding signal intensity [53]: 95
- SPOT peptide array binding signal intensity [54]: 33.5
- SPOT peptide array binding signal intensity [55]: 81
- SPOT peptide array binding signal intensity [56]: ≤ 0
- SPOT peptide array binding signal intensity [57]: ≤ 0
- SPOT peptide array binding signal intensity [58]: 7
- SPOT peptide array binding signal intensity [59]: 1
- SPOT peptide array binding signal intensity [60]: 566
- SPOT peptide array binding signal intensity [61]: 23.2
- SPOT peptide array binding signal intensity [62]: ≤ 0
- SPOT peptide array binding signal intensity [63]: 1
- SPOT peptide array binding signal intensity [64]: 707
- SPOT peptide array binding signal intensity [65]: 125
- SPOT peptide array binding signal intensity [66]: 30.8
- SPOT peptide array binding signal intensity [67]: 1.75
- SPOT peptide array binding signal intensity [68]: ≤ 0
- SPOT peptide array binding signal intensity [69]: 422
- SPOT peptide array binding signal intensity [70]: 17
- SPOT peptide array binding signal intensity [71]: ≤ 0
- SPOT peptide array binding signal intensity [72]: 88
- SPOT peptide array binding signal intensity [73]: 3
- SPOT peptide array binding signal intensity [74]: ≤ 0

Binder: SRYRRPLTLLLLKPF
- SPOT peptide array binding signal intensity [1]: 16
- SPOT peptide array binding signal intensity [2]: 6
- SPOT peptide array binding signal intensity [3]: 0.5
- SPOT peptide array binding signal intensity [4]: 23
- SPOT peptide array binding signal intensity [5]: 17
- SPOT peptide array binding signal intensity [6]: 1
- SPOT peptide array binding signal intensity [7]: 965
- SPOT peptide array binding signal intensity [8]: 13.8
- SPOT peptide array binding signal intensity [9]: 1270
- SPOT peptide array binding signal intensity [10]: ≤ 0
- SPOT peptide array binding signal intensity [11]: 270
- SPOT peptide array binding signal intensity [12]: 0.5
- SPOT peptide array binding signal intensity [13]: 97.5
- SPOT peptide array binding signal intensity [14]: 5.17
- SPOT peptide array binding signal intensity [15]: 334
- SPOT peptide array binding signal intensity [16]: 40
- SPOT peptide array binding signal intensity [17]: 4
- SPOT peptide array binding signal intensity [18]: 155
- SPOT peptide array binding signal intensity [19]: 128
- SPOT peptide array binding signal intensity [20]: 38
- SPOT peptide array binding signal intensity [21]: 8.5
- SPOT peptide array binding signal intensity [22]: 26.5
- SPOT peptide array binding signal intensity [23]: 14.2
- SPOT peptide array binding signal intensity [24]: 9
- SPOT peptide array binding signal intensity [25]: 1410
- SPOT peptide array binding signal intensity [26]: 0.5
- SPOT peptide array binding signal intensity [27]: 80.8
- SPOT peptide array binding signal intensity [28]: 2.5
- SPOT peptide array binding signal intensity [29]: 37
- SPOT peptide array binding signal intensity [30]: ≤ 0
- SPOT peptide array binding signal intensity [31]: 870
- SPOT peptide array binding signal intensity [32]: 66.8
- SPOT peptide array binding signal intensity [33]: 141
- SPOT peptide array binding signal intensity [34]: 493
- SPOT peptide array binding signal intensity [35]: ≤ 0
- SPOT peptide array binding signal intensity [36]: 39.2
- SPOT peptide array binding signal intensity [37]: 83
- SPOT peptide array binding signal intensity [38]: 2.5
- SPOT peptide array binding signal intensity [39]: 10
- SPOT peptide array binding signal intensity [40]: 13
- SPOT peptide array binding signal intensity [41]: 74.5
- SPOT peptide array binding signal intensity [42]: 28
- SPOT peptide array binding signal intensity [43]: 546
- SPOT peptide array binding signal intensity [44]: 1
- SPOT peptide array binding signal intensity [45]: 2310
- SPOT peptide array binding signal intensity [46]: 12.5
- SPOT peptide array binding signal intensity [47]: 2
- SPOT peptide array binding signal intensity [48]: 107
- SPOT peptide array binding signal intensity [49]: 31.5
- SPOT peptide array binding signal intensity [50]: 0.5
- SPOT peptide array binding signal intensity [51]: 0.5
- SPOT peptide array binding signal intensity [52]: 234
- SPOT peptide array binding signal intensity [53]: 1
- SPOT peptide array binding signal intensity [54]: 11
- SPOT peptide array binding signal intensity [55]: 648
- SPOT peptide array binding signal intensity [56]: 1
- SPOT peptide array binding signal intensity [57]: 8
- SPOT peptide array binding signal intensity [58]: 199
- SPOT peptide array binding signal intensity [59]: 6.25
- SPOT peptide array binding signal intensity [60]: 18
